Laboratory results as given in publication PMC9911399, “Two distinct binding modes provide the RNA-binding protein RbFox with extraordinary sequence specificity”.
Where a chain is given by its changes, count along the chain named. Over roughly 16,000 sequences, “ka relative to ugcaugu” has its median near 0.096; the highest 2% begin near 0.35. The sample as a whole holds a higher share of the highest values than the screen did.

T1: RBFOX1 RRM RbFoxmut (Fox-RRM*) (Homo sapiens, UniProt Q9NWB1 109-208, R118D;E147R;N151S;E152T)
T1 sequence: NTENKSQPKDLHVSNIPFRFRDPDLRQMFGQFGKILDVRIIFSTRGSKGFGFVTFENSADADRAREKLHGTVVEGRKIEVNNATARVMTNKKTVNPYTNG

B1: GGCCUAA (DNA:RNA)
RNA: GGGAGACCGGAAUUCAGAUUGUCCGGCCUAAUUAAAUCCCGUCGUAGCCACCA
DNA 1: CAATCTGAATTCCGGTCTCCC
DNA 2: TGGTGGCTACGACGGGATT
B2: GUUCGUA (DNA:RNA)
RNA: B1 RNA with G26U, C27U, U29G, A30U
DNA 1: CAATCTGAATTCCGGTCTCCC
DNA 2: TGGTGGCTACGACGGGATT
B3: UUCUUCA (DNA:RNA)
RNA: B1 RNA with G25U, G26U, C28U, A30C
DNA 1: CAATCTGAATTCCGGTCTCCC
DNA 2: TGGTGGCTACGACGGGATT
B4: UGCGUAU (DNA:RNA)
RNA: B1 RNA with G25U, C28G, A31U
DNA 1: CAATCTGAATTCCGGTCTCCC
DNA 2: TGGTGGCTACGACGGGATT
B5: AUAGGAG (DNA:RNA)
RNA: B1 RNA with G25A, G26U, C27A, C28G, U29G, A31G
DNA 1: CAATCTGAATTCCGGTCTCCC
DNA 2: TGGTGGCTACGACGGGATT
B6: CAGGGCG (DNA:RNA)
RNA: GGGAGACCGGAAUUCAGAUUGUCCCAGGGCGUUAAAUCCCGUCGUAGCCACCA
DNA 1: CAATCTGAATTCCGGTCTCCC
DNA 2: TGGTGGCTACGACGGGATT
B7: GAUCCAA (DNA:RNA)
RNA: B1 RNA with G26A, C27U, U29C
DNA 1: CAATCTGAATTCCGGTCTCCC
DNA 2: TGGTGGCTACGACGGGATT
B8: AGCUUUC (DNA:RNA)
RNA: B1 RNA with G25A, C28U, A30U, A31C
DNA 1: CAATCTGAATTCCGGTCTCCC
DNA 2: TGGTGGCTACGACGGGATT
B9: GAAUGCG (DNA:RNA)
RNA: B6 RNA with C25G, G27A, G28U
DNA 1: CAATCTGAATTCCGGTCTCCC
DNA 2: TGGTGGCTACGACGGGATT
B10: CGAUGCC (DNA:RNA)
RNA: B6 RNA with A26G, G27A, G28U, G31C
DNA 1: CAATCTGAATTCCGGTCTCCC
DNA 2: TGGTGGCTACGACGGGATT
B11: GAAUCCC (DNA:RNA)
RNA: B6 RNA with C25G, G27A, G28U, G29C, G31C
DNA 1: CAATCTGAATTCCGGTCTCCC
DNA 2: TGGTGGCTACGACGGGATT
B12: GGAUGCC (DNA:RNA)
RNA: B6 RNA with C25G, A26G, G27A, G28U, G31C
DNA 1: CAATCTGAATTCCGGTCTCCC
DNA 2: TGGTGGCTACGACGGGATT
B13: GAAUGCC (DNA:RNA)
RNA: B6 RNA with C25G, G27A, G28U, G31C
DNA 1: CAATCTGAATTCCGGTCTCCC
DNA 2: TGGTGGCTACGACGGGATT
B14: CGAUGCG (DNA:RNA)
RNA: B6 RNA with A26G, G27A, G28U
DNA 1: CAATCTGAATTCCGGTCTCCC
DNA 2: TGGTGGCTACGACGGGATT
B15: CUUCGUG (DNA:RNA)
RNA: B6 RNA with A26U, G27U, G28C, C30U
DNA 1: CAATCTGAATTCCGGTCTCCC
DNA 2: TGGTGGCTACGACGGGATT
B16: CACUUAC (DNA:RNA)
RNA: B1 RNA with G25C, G26A, C28U, A31C
DNA 1: CAATCTGAATTCCGGTCTCCC
DNA 2: TGGTGGCTACGACGGGATT
B17: GAAUGAA (DNA:RNA)
RNA: B1 RNA with G26A, C27A, C28U, U29G
DNA 1: CAATCTGAATTCCGGTCTCCC
DNA 2: TGGTGGCTACGACGGGATT
B18: GUCCGAA (DNA:RNA)
RNA: B1 RNA with G26U, U29G
DNA 1: CAATCTGAATTCCGGTCTCCC
DNA 2: TGGTGGCTACGACGGGATT
B19: GACCGAA (DNA:RNA)
RNA: B1 RNA with G26A, U29G
DNA 1: CAATCTGAATTCCGGTCTCCC
DNA 2: TGGTGGCTACGACGGGATT
B20: GAAAUGA (DNA:RNA)
RNA: B1 RNA with G26A, C27A, C28A, A30G
DNA 1: CAATCTGAATTCCGGTCTCCC
DNA 2: TGGTGGCTACGACGGGATT
B21: GUAAUGA (DNA:RNA)
RNA: B1 RNA with G26U, C27A, C28A, A30G
DNA 1: CAATCTGAATTCCGGTCTCCC
DNA 2: TGGTGGCTACGACGGGATT
B22: GAUGAUU (DNA:RNA)
RNA: B6 RNA with C25G, G27U, G29A, C30U, G31U
DNA 1: CAATCTGAATTCCGGTCTCCC
DNA 2: TGGTGGCTACGACGGGATT
B23: GAAUGAU (DNA:RNA)
RNA: B6 RNA with C25G, G27A, G28U, C30A, G31U
DNA 1: CAATCTGAATTCCGGTCTCCC
DNA 2: TGGTGGCTACGACGGGATT
B24: CGUUAAA (DNA:RNA)
RNA: B1 RNA with G25C, C27U, C28U, U29A
DNA 1: CAATCTGAATTCCGGTCTCCC
DNA 2: TGGTGGCTACGACGGGATT
B25: GAAUUUU (DNA:RNA)
RNA: B1 RNA with G26A, C27A, C28U, A30U, A31U
DNA 1: CAATCTGAATTCCGGTCTCCC
DNA 2: TGGTGGCTACGACGGGATT
B26: GGAAUGA (DNA:RNA)
RNA: B1 RNA with C27A, C28A, A30G
DNA 1: CAATCTGAATTCCGGTCTCCC
DNA 2: TGGTGGCTACGACGGGATT
B27: GAAUUGA (DNA:RNA)
RNA: B1 RNA with G26A, C27A, C28U, A30G
DNA 1: CAATCTGAATTCCGGTCTCCC
DNA 2: TGGTGGCTACGACGGGATT
B28: CGAAUGA (DNA:RNA)
RNA: B1 RNA with G25C, C27A, C28A, A30G
DNA 1: CAATCTGAATTCCGGTCTCCC
DNA 2: TGGTGGCTACGACGGGATT
B29: GACUAAG (DNA:RNA)
RNA: B1 RNA with G26A, C28U, U29A, A31G
DNA 1: CAATCTGAATTCCGGTCTCCC
DNA 2: TGGTGGCTACGACGGGATT
B30: CAUAAUU (DNA:RNA)
RNA: B6 RNA with G27U, G28A, G29A, C30U, G31U
DNA 1: CAATCTGAATTCCGGTCTCCC
DNA 2: TGGTGGCTACGACGGGATT
B31: AUCUAGU (DNA:RNA)
RNA: B1 RNA with G25A, G26U, C28U, U29A, A30G, A31U
DNA 1: CAATCTGAATTCCGGTCTCCC
DNA 2: TGGTGGCTACGACGGGATT

Each binder was assayed against T1, RBFOX1 RRM RbFoxmut (Fox-RRM*) (assay: EMSA; HiTS-Eq, 1 nM pool, 10 min; buffer printed only for the single-RNA assays: 10 mM Tris pH 7.5, 150 mM NaCl, 3.4 mM EDTA, 0.001% NP-40, 30 C). Settings: tags: His6 N-terminal (pET28a); label: 5' 32P.
Outline: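 Purified RbFox RRM (wild type or mutant) was equilibrated for 10 min in 50 µL with 1 nM of a 5′-radiolabelled pool of RNA with 7 randomized nucleotides, its flanks annealed to DNA oligonucleotides, across increasing protein concentrations. Free RNA was separated by 8% native PAGE, excised, reverse-transcribed, PCR-barcoded and sequenced on an Illumina HiSeq 2500. Relative association constants came from read-count changes of each variant against the control reaction, normalised to the cognate motif.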

| Binder | binding signal |
| --- | --- |
| B1 | 0.0594 KA relative to UGCAUGU |
| B2 | 0.155 KA relative to UGCAUGU |
| B3 | 0.111 KA relative to UGCAUGU |
| B4 | 0.143 KA relative to UGCAUGU |
| B5 | 0.097 KA relative to UGCAUGU |
| B6 | 0.123 KA relative to UGCAUGU |
| B7 | 0.0776 KA relative to UGCAUGU |
| B8 | 0.0646 KA relative to UGCAUGU |
| B9 | 0.763 KA relative to UGCAUGU |
| B10 | 0.206 KA relative to UGCAUGU |
| B11 | 0.0694 KA relative to UGCAUGU |
| B12 | 0.168 KA relative to UGCAUGU |
| B13 | 0.356 KA relative to UGCAUGU |
| B14 | 0.113 KA relative to UGCAUGU |
| B15 | 0.135 KA relative to UGCAUGU |
| B16 | 0.1 KA relative to UGCAUGU |

| Binder | binding signal |
| --- | --- |
| B17 | 0.873 KA relative to UGCAUGU |
| B18 | 0.0703 KA relative to UGCAUGU |
| B19 | 0.0991 KA relative to UGCAUGU |
| B20 | 0.0974 KA relative to UGCAUGU |
| B21 | 0.121 KA relative to UGCAUGU |
| B22 | 0.084 KA relative to UGCAUGU |
| B23 | 0.641 KA relative to UGCAUGU |
| B24 | 0.107 KA relative to UGCAUGU |
| B25 | 0.1 KA relative to UGCAUGU |
| B26 | 0.772 KA relative to UGCAUGU |
| B27 | 0.129 KA relative to UGCAUGU |
| B28 | 1.04 KA relative to UGCAUGU |
| B29 | 0.101 KA relative to UGCAUGU |
| B30 | 0.0899 KA relative to UGCAUGU |
| B31 | 0.14 KA relative to UGCAUGU |
